Where “and” joins values, the source holds several entries; their conditions need not be identical. Equal values may be shown once. About 83,000 compounds went through this panel and 20% of them were active in at least one assay; those are over-represented in the sample as a whole.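 Step 1: grow cells in 96-well plates. Step 2: add test compound at a single concentration. Step 3: incubate 48 h. Step 4: record percent growth.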 Calls of active or inactive are those of the source. Rule for the calls: active = growth percent below 10; inactive = the rest.

The assay relates to HL-60(TB) leukemia. In words: NCI-60 one-dose screen, 48 h (100 = growth as untreated, 0 = no growth, -100 = all killed). The conditions noted are these: 10 µM unless noted.
For the compound `O=C1Nc2cc(-c3ccncc3)ccc2/C1=C/c1ccc[nH]1`, the growth is 99.9% (inactive).

Consider `COc1ccc(Cn2cc(Cn3c(=O)c(-c4nc5ccccc5[nH]4)cc4ccccc43)nn2)c(OC)c1OC`, for which the growth is 7.75% (active).

With `O=[N+]([O-])c1ccc(N/N=C(/C(=N/Nc2ccc([N+](=O)[O-])cc2)c2ccccc2)c2ccccc2)cc1`, the growth is 117% (inactive).

Consider `C=CCn1c(SCC(=O)Nc2ccc(C(=O)/C=C/c3cc(OC)c(OC)c(OC)c3)cc2)nnc1-c1cc(-c2ccc(S(C)(=O)=O)cc2)nc2ccccc12`, for which the growth is 69.8% (inactive).

`CCCCn1c(-c2ccc(F)cc2)nc2cc(OC)c(OC)cc2c1=O`: the growth was 67.1% (inactive).

In the case of `Clc1ccc(/C=N\N=c2\scc(-c3ccc(Cl)cc3)n2/N=C/c2ccc(Cl)cc2)cc1`, the growth was 84.5% (inactive).

With `Cc1ccc(-c2nc([P+](c3ccccc3)(c3ccccc3)c3ccccc3)c(N3CCOCC3)o2)cc1`, the growth is -27.7% (active).

With `CCOc1nc(-c2ccccc2)cc2c(O)c(C(=O)O)[nH]c(=O)c12`, the growth was 120% (inactive).

Turning to `COc1ccc(S(=O)(=O)c2ccc(F)cc2)cc1`, the growth is 105% (inactive).

Turning to `CN(C)CCCn1c(=O)c2cc([N+](=O)[O-])ccc2c2cnc3[nH]ccc3c21`, the growth was 90.4% (inactive).

`Cc1ncc(C(=O)Nc2ccc(CN3CCN(C)CC3)c(C(F)(F)F)c2)cc1C#Cc1cnc(NC2CC2)c2ncccc12`: the growth is 34.1% (inactive).

Take `CC(C)c1[nH]ncc1-c1nc2ccc3[nH]ncc3c2c2c1CCCC2`: the growth is 13.4% (inactive).

Turning to `COc1ccc(-c2nc3sc(-c4ccccc4)c(-c4ccccc4)n3c2/C=C/C(=O)c2ccccn2)cc1`, the growth is 50.5% (inactive).

`COc1c(/C(C)=N/N=c2sc(C(C)=O)nn2-c2ccc(Cl)cc2)c(Oc2ccccc2)c(OC)c2occc12`: the growth was 102% (inactive) and 104% (inactive).

`COc1ccc(-c2nc(SCC(C)C)nc(N/N=C\c3ccc(F)cc3)c2C#N)cc1`: the growth was 83.4% (inactive).

Take `Cc1ccc(/C=N/NC(N)=S)s1`: the growth was 101% (inactive).

With `Cc1ccc(-c2csc(NC(=O)CN3CCN(c4cc5c(cc4F)c(=O)c(C(=O)O)cn5C4CC4)CC3)n2)cc1`, the growth was -56.3% (active).

With `Cc1ccccc1NC(=O)c1sc2nc(C)c(C(=O)/C=C/c3ccccc3)cc2c1N`, the growth is 8.8% (active).

With `O=[N+]([O-])c1cccc2cc(S(=O)(=O)O)ccc12`, the growth is 76.9% (inactive).

As to `C/C(=C\CCc1ccoc1)CC/C=C(\C)CCCC1COC(=O)C1` (centres undefined), the growth is 95.8% (inactive).

For the compound `O=C1N[C@H]2[C@H](CS[C@H]2CCCCC(=O)N(CCP(c2ccccc2)c2ccccc2)CCP(c2ccccc2)c2ccccc2)N1`, the growth was 72.8% (inactive).

In the case of `COC(=O)CCC(=O)c1ccccc1`, the growth was 94.7% (inactive).

Turning to `O=C1Nc2ccc(F)cc2/C1=C\c1c(-c2ccccc2)nc2ccccn12`, the growth is 56.4% (inactive).

On to `COc1cc(-n2cc(-c3cc(O)c(C/C=C(\C)CCC=C(C)C)c(O)c3)nn2)cc2c1O[C@]1(C)CC[C@@H](O)C(C)(C)[C@H]1C2`, for which the growth was -13.9% (active).

In the case of `N#Cc1ccc(-c2ccc3c(c2)NC(=O)/C3=C\c2ccc[nH]2)cc1`, the growth was 101% (inactive).

For the compound `COc1ccc(Nc2ncccc2C(=O)NCc2cn(Cc3cccc(Oc4ccccc4)c3)nn2)c(OC)c1`, the growth was 18.9% (inactive).

Take `CC1=CCC2CC1C2(C)C` (centres undefined): the growth was 105% (inactive) and 92.9% (inactive).

Take `Cc1ccc(S(=O)(=O)Nc2cccc(Cn3c(=O)[nH]c4ccc(Oc5ncccn5)cc4c3=O)c2)cc1`: the growth was 65.3% (inactive).

Consider `CCCCCCCCCCCCCCCCC(C(=O)O)C(O)(CC(=O)O)C(=O)O` (centres undefined), for which the growth is 94.6% (inactive) and -8.25% (active).

`CC1(C)S(=O)(=O)OCCOS1(=O)=O`: the growth was 95.6% (inactive).

As to `c1ccc(-c2nnn(-c3ccccc3)n2)cc1`, the growth is 88.9% (inactive).

For `O=C(/C=C/c1ccc(C(F)(F)F)cc1)c1ccc(Nc2nc(NCCO)nc(N3CCOCC3)n2)cc1`, the growth is 15.4% (inactive).

As for `O=C(Nc1cccc(-n2cc(-c3ccncc3)c(-c3ccc(O)c(Cl)c3)n2)c1)Nc1cccc(C(F)(F)F)c1`, the growth was -11.6% (active).

Regarding `O=C(Nc1cccc(F)c1)c1cc(=O)[nH]c2cc(Br)ccc12`, the growth is 3.41% (active).

Turning to `COc1cc(C2NC(=O)C(C#N)=C(Nc3cccc(C)c3)S2)ccc1O` (centres undefined), the growth was 84% (inactive).

Consider `COc1ccc(C2C=C(c3ccc(Cl)c(Cl)c3)N=C3SC(C)=CN32)cc1OC` (centres undefined), for which the growth is 63.3% (inactive).

For the compound `CC(C)(C#N)c1cc(F)cc(C(=O)Nc2cc(Nc3ncccc3-c3ncnc4nc[nH]c34)ccc2F)c1`, the growth was 13.9% (inactive).

For the compound `Nc1c(C(=O)Nc2ccccn2)sc2nc3c(cc12)CCCCCC3`, the growth was -22.2% (active).

`C=CC[Se]C(=O)Cc1c(C)n(C(=O)c2ccc(Cl)cc2)c2ccc(OC)cc12`: the growth is -53.3% (active).

The values are drawn from PubChem BioAssay (NCI).
